Laboratory results from PubChem BioAssay (EPA / NIEHS).
Records with an inconclusive call do not appear. A structure can be active in one record and inactive in another. Active and inactive are the calls of the source. The calls were made as follows, unless noted: active = hit-call score of the fitted dose curve at least 0.9, where 1 is the maximum; inactive = score below 0.9.

Columns and labels:
[1] = target: Oxysterols receptor LXR-alpha (Homo sapiens) (UniProt Q13133); experiment: ATG_LXRa_TRANS: Attagene TRANS-FACTORIAL HepG2 Assay for human Liver X Receptor alpha (LXRa) (AID 2282980; active = hit-call score of the fitted dose curve at least 0.9, where 1 is the maximum); settings: HepG2 Attagene TRANS reporter, LXRa transactivation
Sequence of Oxysterols receptor LXR-alpha (Homo sapiens) (Q13133 whole entry, looked up, the tested form may be a part): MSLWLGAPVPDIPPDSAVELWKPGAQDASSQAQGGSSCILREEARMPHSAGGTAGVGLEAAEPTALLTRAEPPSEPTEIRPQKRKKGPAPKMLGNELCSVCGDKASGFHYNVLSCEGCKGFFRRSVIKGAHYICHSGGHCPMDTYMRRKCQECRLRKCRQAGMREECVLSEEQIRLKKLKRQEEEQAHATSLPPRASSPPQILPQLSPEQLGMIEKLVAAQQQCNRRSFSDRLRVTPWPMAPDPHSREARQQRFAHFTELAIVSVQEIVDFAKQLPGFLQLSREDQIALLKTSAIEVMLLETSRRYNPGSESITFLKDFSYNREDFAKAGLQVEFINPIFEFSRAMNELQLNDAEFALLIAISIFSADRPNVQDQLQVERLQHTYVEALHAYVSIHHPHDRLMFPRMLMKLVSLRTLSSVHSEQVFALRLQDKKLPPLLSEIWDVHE
In short: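 Transfect HepG2 with GAL4-UAS multiplex reporter constructs (TRANS format, chimeric receptor-GAL4); treat 24 h; extract RNA, reverse-transcribe, PCR-amplify, FAM-label, HpaI-digest; resolve fragments by capillary electrophoresis. Upward response vs DMSO.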

[2] = target: Oxysterols receptor LXR-beta (Homo sapiens) (UniProt P55055); experiment: ATG_LXRb_TRANS: Attagene TRANS-FACTORIAL HepG2 Assay for human Liver X Receptor beta (LXRb) (AID 2282981; active = hit-call score of the fitted dose curve at least 0.9, where 1 is the maximum); settings: HepG2 Attagene TRANS GAL4-LXRb reporter, mRNA
Sequence of Oxysterols receptor LXR-beta (Homo sapiens) (P55055 whole entry, looked up, the tested form may be a part): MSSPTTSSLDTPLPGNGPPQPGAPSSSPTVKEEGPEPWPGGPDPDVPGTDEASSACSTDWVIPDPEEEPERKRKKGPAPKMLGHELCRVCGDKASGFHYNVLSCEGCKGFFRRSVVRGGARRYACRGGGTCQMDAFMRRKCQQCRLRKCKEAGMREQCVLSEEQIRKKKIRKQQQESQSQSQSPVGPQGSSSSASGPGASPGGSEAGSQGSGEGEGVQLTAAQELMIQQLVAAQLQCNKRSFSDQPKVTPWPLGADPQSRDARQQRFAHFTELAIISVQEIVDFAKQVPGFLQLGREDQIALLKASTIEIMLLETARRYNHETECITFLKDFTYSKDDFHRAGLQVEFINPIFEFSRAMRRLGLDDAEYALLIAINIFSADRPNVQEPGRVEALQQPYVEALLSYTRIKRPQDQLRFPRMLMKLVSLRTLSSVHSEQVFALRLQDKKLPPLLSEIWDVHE
In short: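 Cells: HepG2, transiently transfected with GAL4-UAS reporter units plus LXRb-Gal4 fusion. Treatment: 24 h. Detection: reporter mRNA by RT-PCR, 6-FAM labelling, HpaI digestion, capillary electrophoresis.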

[3] = target: Hepatocyte nuclear factor 4-alpha (Homo sapiens) (UniProt P41235); experiment: ATG_HNF4a_TRANS: Attagene TRANS-FACTORIAL HepG2 Assay for human Hepatocyte Nuclear Factor 4 alpha (HNF4a) (AID 2282982; active = hit-call score of the fitted dose curve at least 0.9, where 1 is the maximum); settings: HepG2 HNF4a transactivation reporter, mRNA readout
Sequence of Hepatocyte nuclear factor 4-alpha (Homo sapiens) (P41235 whole entry, looked up): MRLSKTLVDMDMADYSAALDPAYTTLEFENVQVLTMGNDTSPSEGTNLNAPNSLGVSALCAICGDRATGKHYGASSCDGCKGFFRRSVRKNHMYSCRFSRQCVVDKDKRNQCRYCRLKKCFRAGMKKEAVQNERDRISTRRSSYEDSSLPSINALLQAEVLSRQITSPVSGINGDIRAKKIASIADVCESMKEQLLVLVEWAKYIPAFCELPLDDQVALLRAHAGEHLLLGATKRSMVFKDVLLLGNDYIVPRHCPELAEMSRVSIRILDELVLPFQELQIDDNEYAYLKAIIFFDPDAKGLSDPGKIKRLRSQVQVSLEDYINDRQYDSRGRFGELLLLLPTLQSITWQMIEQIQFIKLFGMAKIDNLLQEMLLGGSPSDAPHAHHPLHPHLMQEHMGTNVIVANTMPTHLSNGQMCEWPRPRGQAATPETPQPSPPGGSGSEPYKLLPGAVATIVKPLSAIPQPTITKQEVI
In short: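 Transfected HepG2 reporter cells are dosed for 24 h; reporter RNA is reverse-transcribed, amplified, fluorescently labelled and HpaI-digested before CE sizing. Positive-direction fit against DMSO.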

[4] = ATG_M_06_TRANS: Attagene TRANS-FACTORIAL HepG2 Assay for M06 Transcription Factor (Internal Marker) (AID 2282983; active = hit-call score of the fitted dose curve at least 0.9, where 1 is the maximum); settings: HepG2 Attagene TRANS M06 internal marker reporter
In short: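 Transfect HepG2 with MRTUs → dose compounds 24 h → isolate RNA, oligo(dT) RT → PCR with reporter primers → 6-FAM primer extension → HpaI digest → CE fragment analysis. Positive direction vs DMSO.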

[5] = ATG_M_32_TRANS: Attagene TRANS-FACTORIAL HepG2 Assay for M32 Transcription Factor (Internal Marker) (AID 2282984; active = hit-call score of the fitted dose curve at least 0.9, where 1 is the maximum;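 also: transcript level of a background control reporter unit measured by RT-PCR and capillary electrophoresis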); settings: HepG2 Attagene TRANS M32 internal marker reporter
In short: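 Using transiently transfected HepG2 cells exposed to test chemicals for 24 h, reporter transcripts are converted to labelled cDNA fragments and quantified by capillary electrophoresis. DMSO defines the activity baseline.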

[6] = target: Nuclear receptor subfamily 4 group A member 2 (Homo sapiens) (UniProt P43354); experiment: ATG_NURR1_TRANS: Attagene TRANS-FACTORIAL HepG2 Assay for human Nuclear Receptor Related Protein 1 (NURR1) (AID 2282985; active = hit-call score of the fitted dose curve at least 0.9, where 1 is the maximum); settings: HepG2 Attagene TRANS reporter, mRNA readout
Sequence of Nuclear receptor subfamily 4 group A member 2 (Homo sapiens) (P43354 whole entry, looked up): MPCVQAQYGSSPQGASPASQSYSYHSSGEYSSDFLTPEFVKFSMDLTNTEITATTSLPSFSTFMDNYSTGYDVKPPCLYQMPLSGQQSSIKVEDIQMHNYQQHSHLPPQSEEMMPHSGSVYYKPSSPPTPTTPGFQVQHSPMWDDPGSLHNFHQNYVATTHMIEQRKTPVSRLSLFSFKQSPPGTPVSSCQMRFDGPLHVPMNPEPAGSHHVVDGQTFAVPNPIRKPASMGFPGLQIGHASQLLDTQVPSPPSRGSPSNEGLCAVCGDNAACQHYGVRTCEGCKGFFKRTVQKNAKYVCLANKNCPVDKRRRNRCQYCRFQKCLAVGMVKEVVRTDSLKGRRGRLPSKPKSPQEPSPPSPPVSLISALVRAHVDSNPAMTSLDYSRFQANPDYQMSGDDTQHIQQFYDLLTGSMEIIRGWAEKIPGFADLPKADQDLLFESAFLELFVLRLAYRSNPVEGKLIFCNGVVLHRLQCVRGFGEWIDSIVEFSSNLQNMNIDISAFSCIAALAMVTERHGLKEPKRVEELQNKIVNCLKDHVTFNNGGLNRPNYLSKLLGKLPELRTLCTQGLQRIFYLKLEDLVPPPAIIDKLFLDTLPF
In short: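 Cells: HepG2, transiently transfected. Exposure: 24 h. Detection: fluorescence of labelled RT-PCR products separated by capillary electrophoresis; upward fit versus DMSO.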

[7] = target: Transcriptional activator Myb (Homo sapiens) (UniProt P10242); experiment: ATG_Myb_CIS: Attagene CIS-FACTORIAL HepG2 Assay for human Myeloblastosis (Myb) Proto-Oncogene Transcription Factor (AID 2282986); settings: HepG2 Attagene CIS-FACTORIAL Myb reporter transcription; actives raise or lower the signal
Sequence of Transcriptional activator Myb (Homo sapiens) (P10242 whole entry, looked up): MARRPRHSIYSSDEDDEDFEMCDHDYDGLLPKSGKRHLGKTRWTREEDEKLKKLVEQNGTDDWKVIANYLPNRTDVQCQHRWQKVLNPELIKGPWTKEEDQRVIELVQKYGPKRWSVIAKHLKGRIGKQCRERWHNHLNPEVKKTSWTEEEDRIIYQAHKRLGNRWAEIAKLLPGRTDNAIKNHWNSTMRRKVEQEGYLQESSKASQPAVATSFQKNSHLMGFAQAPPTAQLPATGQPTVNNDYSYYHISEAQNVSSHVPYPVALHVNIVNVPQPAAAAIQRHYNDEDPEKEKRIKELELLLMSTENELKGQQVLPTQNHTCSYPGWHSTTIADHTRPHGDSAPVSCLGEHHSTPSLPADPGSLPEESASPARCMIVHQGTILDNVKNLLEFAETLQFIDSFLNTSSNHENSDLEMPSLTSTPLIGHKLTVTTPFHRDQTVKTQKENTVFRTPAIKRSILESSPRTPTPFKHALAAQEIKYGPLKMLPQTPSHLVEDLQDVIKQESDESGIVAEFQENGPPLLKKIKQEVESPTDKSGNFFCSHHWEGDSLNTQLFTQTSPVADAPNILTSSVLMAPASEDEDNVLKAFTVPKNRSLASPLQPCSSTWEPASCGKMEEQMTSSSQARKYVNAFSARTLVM
In short: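 Reporter mRNA is quantified by RT-PCR and capillary electrophoresis 24 h after dosing HepG2 cells transfected with cis-regulated reporter units, which track endogenous transcription factor activity. Gain and loss of signal are fitted versus DMSO baseline.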

[8] = target: Nuclear respiratory factor 1 (Homo sapiens) (UniProt Q16656); experiment: ATG_NRF1_CIS: Attagene CIS-FACTORIAL HepG2 Assay for human Nuclear Respiratory Factor 1 (NRF1) Orphan Gene (AID 2282987); settings: HepG2 NRF1 cis-element reporter, Attagene multiplex; actives raise or lower the signal
Sequence of Nuclear respiratory factor 1 (Homo sapiens) (Q16656 whole entry, looked up): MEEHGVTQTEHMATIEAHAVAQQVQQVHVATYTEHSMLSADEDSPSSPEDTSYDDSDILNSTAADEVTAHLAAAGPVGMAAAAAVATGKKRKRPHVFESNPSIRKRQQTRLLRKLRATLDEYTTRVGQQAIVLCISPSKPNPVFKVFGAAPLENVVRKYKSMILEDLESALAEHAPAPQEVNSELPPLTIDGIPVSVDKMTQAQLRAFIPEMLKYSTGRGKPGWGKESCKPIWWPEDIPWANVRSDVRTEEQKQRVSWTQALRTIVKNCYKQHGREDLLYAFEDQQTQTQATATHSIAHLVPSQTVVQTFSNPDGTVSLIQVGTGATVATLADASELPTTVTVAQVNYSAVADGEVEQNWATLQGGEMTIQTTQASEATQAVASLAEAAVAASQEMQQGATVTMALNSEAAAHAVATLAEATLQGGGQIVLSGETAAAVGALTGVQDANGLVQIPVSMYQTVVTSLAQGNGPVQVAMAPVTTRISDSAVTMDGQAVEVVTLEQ
In short: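 Endogenous NRF1-driven reporter transcription in transfected HepG2 cells after 24 h treatment. Readout: RT-PCR products, 6-FAM labelled and resolved by capillary electrophoresis; changes fitted both directions relative to DMSO.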

[9] = ATG_NFI_CIS: Attagene CIS-FACTORIAL HepG2 Assay for human Nuclear Factor I (NFI) (AID 2282989); settings: HepG2 cis-regulatory reporter, NFI response element transcription; actives raise or lower the signal
In short: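 HepG2, transient MRTU, 24 h exposure; RNA→cDNA→PCR→FAM label→HpaI→CE fluorescence. Bidirectional fit, DMSO = baseline.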

[10] = target: Myc proto-oncogene protein (Homo sapiens) (UniProt P01106); experiment: ATG_Myc_CIS: Attagene CIS-FACTORIAL HepG2 Assay for human Myelocytomatosis (Myc) Proto-Oncogene Transcription Factor (AID 2282990); settings: HepG2, Attagene cis-reporter transcription factor activity; actives raise or lower the signal
Sequence of Myc proto-oncogene protein (Homo sapiens) (P01106 whole entry, looked up): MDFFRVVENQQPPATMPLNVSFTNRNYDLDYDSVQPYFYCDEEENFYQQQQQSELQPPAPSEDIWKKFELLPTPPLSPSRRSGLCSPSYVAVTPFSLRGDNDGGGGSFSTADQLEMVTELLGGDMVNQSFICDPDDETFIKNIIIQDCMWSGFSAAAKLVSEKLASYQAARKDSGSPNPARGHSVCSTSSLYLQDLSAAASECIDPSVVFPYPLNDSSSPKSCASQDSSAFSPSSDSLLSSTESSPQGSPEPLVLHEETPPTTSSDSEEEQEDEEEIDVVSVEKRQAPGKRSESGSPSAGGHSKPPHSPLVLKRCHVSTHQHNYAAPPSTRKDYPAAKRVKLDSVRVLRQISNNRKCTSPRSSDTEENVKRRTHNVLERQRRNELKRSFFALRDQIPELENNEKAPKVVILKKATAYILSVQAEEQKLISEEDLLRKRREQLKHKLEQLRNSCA
In short: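 HepG2, transient MRTU transfection (cis promoters, endogenous TFs); 24 h dosing; TriZol RNA → oligo(dT) RT → PCR → 6-FAM primer extension → HpaI cut → CE. Bidirectional fit vs DMSO.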

[11] = ATG_NF_kB_CIS: Attagene CIS-FACTORIAL HepG2 Assay for human Nuclear Factor Kappa B (NF-kB) (AID 2282991); settings: HepG2 Attagene cis-factorial NF-kB reporter mRNA; actives raise or lower the signal
In short: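 Readout is reporter transcript level, gain or loss versus DMSO, measured 24 h post-dose via RT-PCR, fluorescent labelling and capillary electrophoresis. Human HepG2 liver cells carried transiently transfected CIS reporter constructs reflecting endogenous factors.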

[12] = ATG_NRF2_ARE_CIS: Attagene CIS-FACTORIAL HepG2 Assay for human Nuclear Factor Erythroid 2 Related Factor 2 (NFR2) response to Antioxidant Response Elements (ARE) (AID 2282992); settings: HepG2 Attagene ARE/NRF2 reporter, transcription factor activity; actives raise or lower the signal;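 as to AC50: reporter mRNA level measured by RT-PCR and capillary electrophoresis fluorescence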
In short: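 Transient MRTU transfection of HepG2; 24 h compound exposure; TriZol RNA, RT with oligo(dT), PCR, 6-FAM primer extension, HpaI cut, CE. Bidirectional fit vs DMSO.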

[13] = ATG_Oct_MLP_CIS: Attagene CIS-FACTORIAL HepG2 Assay for human Octamer-Binding Transcription Factor (Oct) (AID 2282993); settings: HepG2 Attagene cis-factorial Oct reporter, mRNA; actives raise or lower the signal
In short: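 Multiplexed cis-reporter assay in human liver HepG2 cells, 24 h incubation. Reporter RNA amplified and labelled, then resolved by capillary electrophoresis; DMSO serves as negative control and baseline.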

[14] = target: Cellular tumor antigen p53 (Homo sapiens) (UniProt P04637); experiment: ATG_p53_CIS: Attagene CIS-FACTORIAL HepG2 Assay for human p53 Transcription Factor (AID 2282994); settings: HepG2 p53 cis-element reporter, Attagene mRNA; actives raise or lower the signal
Sequence of Cellular tumor antigen p53 (Homo sapiens) (P04637 whole entry, looked up): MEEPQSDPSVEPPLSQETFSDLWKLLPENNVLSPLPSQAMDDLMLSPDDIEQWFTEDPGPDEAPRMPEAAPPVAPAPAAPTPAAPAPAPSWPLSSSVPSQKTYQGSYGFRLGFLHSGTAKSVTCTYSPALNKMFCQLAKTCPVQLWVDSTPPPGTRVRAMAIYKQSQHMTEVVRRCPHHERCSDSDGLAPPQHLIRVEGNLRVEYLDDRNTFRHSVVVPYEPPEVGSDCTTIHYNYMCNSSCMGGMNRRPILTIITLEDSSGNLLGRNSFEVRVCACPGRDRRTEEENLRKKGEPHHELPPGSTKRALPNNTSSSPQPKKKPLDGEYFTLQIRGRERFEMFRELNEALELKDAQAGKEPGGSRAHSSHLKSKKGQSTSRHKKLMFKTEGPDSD
In short: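 HepG2, transient MRTU transfection (cis promoter elements, endogenous TFs); 24 h dosing; RNA isolation, RT-PCR, 6-FAM primer extension, HpaI digest, CE fluorescence; bidirectional fit vs DMSO.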

[15] = BSK_3C_uPAR: BioMAP Diversity Plus: 3C Assay for Urokinase-type plasminogen activator receptor (uPAR) Biomarker Activity (AID 2282998); settings: BioMAP 3C HUVEC, uPAR biomarker ELISA; actives raise or lower the signal
In short: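 Dose primary human umbilical vein endothelial cells, incubate 24 h, measure cell-surface uPAR by ELISA, then fit the signal in both directions against the DMSO negative control.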

[16] = BSK_3C_VCAM1: BioMAP Diversity Plus: 3C Assay for Vascular cell adhesion molecule 1 (VCAM1) Biomarker Activity (AID 2282999); settings: BioMAP 3C HUVEC, VCAM1 ELISA, cytokine-stimulated; actives raise or lower the signal
In short: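 Endothelial cells from human umbilical vein are treated with test chemical. At 24 h, VCAM-1 is measured by ELISA, and responses in either direction are fitted relative to DMSO.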

[17] = BSK_4H_Eotaxin3: BioMAP Diversity Plus: 4H Assay for Eotaxin 3 Biomarker Activity (AID 2283000); settings: primary human endothelial cells (HUVEC); actives raise or lower the signal
In short: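 Chemicals were added to human umbilical vein endothelium cultures, and Eotaxin-3 was quantified by ELISA at 24 h. Values were derived by bidirectional fitting with DMSO serving as negative control and activity baseline.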

[18] = target: human Peroxisome Proliferator-activated Receptor alpha (PPARa), PPARA (gene 5465) (UniProt Q07869); experiment: ATG_PPARa_TRANS: Attagene TRANS-FACTORIAL HepG2 Assay for human Peroxisome Proliferator-activated Receptor alpha (PPARa) (AID 2283001; active = hit-call score of the fitted dose curve at least 0.9, where 1 is the maximum)
Sequence of human Peroxisome Proliferator-activated Receptor alpha (PPARa), PPARA (gene 5465) (Q07869 whole entry, looked up, the tested form may be a part): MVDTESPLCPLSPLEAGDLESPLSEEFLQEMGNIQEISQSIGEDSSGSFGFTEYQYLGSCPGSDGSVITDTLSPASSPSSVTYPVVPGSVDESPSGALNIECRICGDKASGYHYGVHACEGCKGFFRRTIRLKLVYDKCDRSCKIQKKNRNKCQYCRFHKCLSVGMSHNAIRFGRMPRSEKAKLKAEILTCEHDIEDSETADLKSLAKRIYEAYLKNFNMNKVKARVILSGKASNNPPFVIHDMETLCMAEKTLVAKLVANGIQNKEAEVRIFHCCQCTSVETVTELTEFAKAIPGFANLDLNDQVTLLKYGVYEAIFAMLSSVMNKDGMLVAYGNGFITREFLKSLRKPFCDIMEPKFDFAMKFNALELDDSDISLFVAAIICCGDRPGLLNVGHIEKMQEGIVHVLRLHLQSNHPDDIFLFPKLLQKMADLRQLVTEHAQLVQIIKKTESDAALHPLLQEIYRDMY
In short: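 Reporter transcripts from GAL4-UAS units in transfected HepG2 were quantified 24 h after dosing. Detection used reverse transcription, PCR, fluorescent primer extension and capillary electrophoresis, with DMSO as baseline.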

[19] = BSK_3C_TissueFactor: BioMAP Diversity Plus: 3C Assay for Tissue Factor Biomarker Activity (AID 2282997); settings: BioMAP 3C HUVEC, tissue factor biomarker readout; actives raise or lower the signal
In short: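 ELISA read-out of Tissue Factor levels on human umbilical vein endothelium collected 24 h after chemical dosing. Gain or loss of signal was fitted relative to DMSO.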

Measured: AC50

CCCCOC(=O)c1ccccc1C(=O)OCCCC
active: [12] 62.4 µM [middle of 5 runs]
not listed: [19]
inactive: all other assays above

COP(N)(=O)SC (stereo unspecified)
not listed: [2]
inactive: all other assays above

CCOC(=O)C(Cl)Cc1cc(-n2nc(C)n(C(F)F)c2=O)c(F)cc1Cl (stereo unspecified)
not listed: [3] | [6] | [19]
inactive: all other assays above

CCON=C(CC)C1=C(O)CC(c2c(C)cc(C)cc2C)CC1=O (stereo unspecified)
not listed: [3] | [6] | [18] | [19]
inactive: all other assays above

Cc1c(F)c(F)c(COC(=O)C2C(/C=C(\Cl)C(F)(F)F)C2(C)C)c(F)c1F (stereo unspecified)
not listed: [4] | [19]
inactive: all other assays above

CS/C(C)=N/OC(=O)N(C)SN(C)C(=O)O/N=C(\C)SC
active: [15] 28.6 µM | [16] 24.6 µM | [17] 29.2 µM
not listed: [3] | [4] | [18] | [19]
inactive: all other assays above

COc1cnc(OC)n2nc(NS(=O)(=O)c3c(OCC(F)F)cccc3C(F)(F)F)nc12
active: [17] 0.016 µM
inactive: [1] | [2] | [3] | [4] | [6] | [7] | [8] | [9] | [10] | [12] | [13] | [14] | [19] | [15] | [16] | [17]
